# Measurements as given in the supplement of paper PMC13380429.
# A number with no mark means an inactive call.
# System: Vero E6 infected with SARS-CoV-2
# Assay: inhibition of SARS-CoV-2 cytopathic effect; higher = more antiviral protection, active = above 15
# Conditions: 48 h
Structure (SMILES),inhibition of SARS-CoV-2 cytopathic effect (1 nM),inhibition of SARS-CoV-2 cytopathic effect (8.33 nM),inhibition of SARS-CoV-2 cytopathic effect (100 nM),inhibition of SARS-CoV-2 cytopathic effect (833.33 nM),inhibition of SARS-CoV-2 cytopathic effect (10000 nM)
C[C@H](Oc1cc(-c2cnn(C3CCNCC3)c2)cnc1N)c1c(Cl)ccc(F)c1Cl [crizotinib-(S)],0.35%,-0.2%,-0.33%,-0.47%,54.7% (active)
C/C(=C\c1ccc(C(=O)O)cc1)c1ccc2c(c1)C(C)(C)CCC2(C)C,-0.5%,-1.23%,-2.43%,0.15%,3.67%
O=C(NC(Cc1cc(=O)[nH]c2ccccc12)C(=O)O)c1ccc(Cl)cc1 (stereo not given) [rebamipide],-0.87%,2.6%,4.52%,2.91%,1.77%
OCCN1CCN(CCCN2c3ccccc3C=Cc3ccccc32)CC1 [opipramol],2.92%,1.37%,1.62%,-1.41%,-3.08%
Oc1ccc2c3c1O[C@H]1c4c(c5ccccc5n4Cc4ccccc4)C[C@@]4(O)[C@@H](C2)N(CC2CC2)CC[C@]314 [N-benzylnaltrindole],0.62%,0.67%,2.73%,-0.06%,34% (active)
O=[N+]([O-])c1cccc2c(Br)n[nH]c12 [3-bromo-7-nitroindazole],0.35%,2.23%,0.07%,-3.48%,-0.25%
CC(=O)CC(c1ccccc1)c1c(O)c2ccccc2oc1=O (stereo not given) [warfarin],-10.1%,-9.65%,-9.92%,-10.1%,-14.2%
